About 1,800 (60%) of roughly 3,000 compounds were called active. So high a share suggests a set chosen from earlier hits. Only a sample is shown. Values without a mark were called inactive.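 The calls were made as follows: active = activation at or above a set limit, or at least 3 SD above the negative control mean; inactive = the rest.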
Each molecule was assayed against Nuclear receptor subfamily 1 group D member 1 (Homo sapiens) (UniProt P20393) (assay: Rev-erbα–DNA interaction modulation, retest – biochemical, FITC-DNA, fluorescence polarization, single point, confirmation (AID 1259319;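 also: 0% = 35 nM protein with DMSO and 100% = 750 nM protein high control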)). Settings: Rev-erb alpha FITC-DNA binding, 90 min, at 25 µM, stronger effect = higher value.
Chain of Nuclear receptor subfamily 1 group D member 1 (Homo sapiens) (P20393 whole entry, looked up): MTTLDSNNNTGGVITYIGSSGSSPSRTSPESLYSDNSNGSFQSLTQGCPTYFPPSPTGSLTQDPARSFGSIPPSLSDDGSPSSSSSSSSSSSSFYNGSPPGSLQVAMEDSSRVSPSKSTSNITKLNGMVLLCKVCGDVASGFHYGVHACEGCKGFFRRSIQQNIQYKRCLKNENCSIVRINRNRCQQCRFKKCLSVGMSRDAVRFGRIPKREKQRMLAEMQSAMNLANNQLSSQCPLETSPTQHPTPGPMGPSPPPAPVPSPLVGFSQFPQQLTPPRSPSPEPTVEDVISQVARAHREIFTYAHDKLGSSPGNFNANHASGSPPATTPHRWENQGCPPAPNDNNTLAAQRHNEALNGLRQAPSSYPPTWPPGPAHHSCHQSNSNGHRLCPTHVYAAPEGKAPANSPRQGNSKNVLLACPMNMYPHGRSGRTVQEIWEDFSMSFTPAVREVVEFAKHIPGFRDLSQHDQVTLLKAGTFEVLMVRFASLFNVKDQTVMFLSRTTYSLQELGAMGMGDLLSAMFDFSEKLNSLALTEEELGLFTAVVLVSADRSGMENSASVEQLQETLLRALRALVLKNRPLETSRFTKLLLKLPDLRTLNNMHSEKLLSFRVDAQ
`COc1ccccc1N=Nc1c(O)[nH]c(=S)[nH]c1=O` was tested, and the activation was 41% (active). With `COC(=O)CN(CCCl)P1(=O)OCCCN1CCCl` (configuration not stated) the activation was -6.07%.

Source: PubChem BioAssay AID1259319 (Sanford-Burnham Center for Chemical Genomics, 2017)
